Inconclusive results are not listed. Calls of active or inactive are those of the source. Unless noted, calls come from the whole dose curve; as a rule, active = well fitted curve in the direction sought with a large enough effect; inconclusive = small, poorly fitted or top-dose-only effect, or another doubt; inactive = no such curve, though single readings can be large; an effect the other way counts as inactive or inconclusive.
How the values were obtained:
[1] = target: N-terminal Xaa-Pro-Lys N-methyltransferase 1 (Homo sapiens) (UniProt Q9BV86); assay: Confirmatory qHTS for Inhibitors of N-terminal methyltransferase 1 (NTMT1): MTaseGlo Assay (AID 1645874); note: nearly all actives have a fitted effect of over 65% in size; note: potency is the fitted concentration of half-maximal effect
How it was run: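 Inhibition was derived from luminescence after SAH-to-ATP conversion, scaled between no-enzyme and DMSO wells, then fitted by 4-parameter Hill. Conditions: 125 nM NTMT1, 100 uM SAM, 1 uM SPKRIA, 30 min RT.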

[2] = target: Cytochrome P450 2C9 (Homo sapiens) (UniProt P11712); assay: Cytochrome P450 family 2 subfamily C member 9 (CYP2C9) small molecule antagonists: luciferase biochemical (cell-free) qHTS assay (AID 1645842; active = well fitted curve in the direction sought with a large enough effect in the repeat runs; an effect the other way counts as inactive or inconclusive; note: nearly all actives have a fitted effect of over 55% in size; note: potency is the fitted concentration of half-maximal effect)
How it was run: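 P450-Glo CYP2C9 system: proluciferin substrate with enzyme in mix containing 0.4% BSA, 10 min at room temperature, then NADPH regeneration solution added and incubated 1 h at 37C. Detection reagent stopped reaction; luminescence read after 20 min as RLU.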

[3] = target: Rap guanine nucleotide exchange factor 3 (Homo sapiens) (UniProt O95398); assay: Confirmatory qHTS for antagonist of cAMP-regulated guanine nucleotide exchange factor 3 (EPAC1) (AID 1645880); note: potency is the fitted concentration of half-maximal effect; nearly all actives have a fitted effect of over 55% in size
How it was run: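 Released BODIPY-GDP fluoresces less than Rap1-bound BODIPY-GDP; the signal is followed at 480/540 nm at 5-min intervals over 30 min, after 5 min at room temperature. Reactions contain 100 nM EPAC1, 250 nM RAP1B-BODIPY-GDP and 50 uM GDP; results are normalized to ATA and DMSO.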

[4] = target: Rap guanine nucleotide exchange factor 3 (Homo sapiens) (UniProt O95398); assay: Confirmatory qHTS for agonist of cAMP-regulated guanine nucleotide exchange factor 3 (EPAC1) (AID 1645881);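 note: EPAC1 catalysed release of BODIPY-GDP from Rap1B seen as fluorescence loss; nearly all actives have a fitted effect of over 75% in size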
[5] = target: Rap guanine nucleotide exchange factor 4 (Homo sapiens) (UniProt Q8WZA2); assay: Confirmatory qHTS for agonist of cAMP-regulated guanine nucleotide exchange factor 4 (EPAC2) (AID 1645884);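 note: nucleotide exchange releases bodipy-GDP from Rap1 and this lowers its fluorescence; nearly all actives have a fitted effect of over 65% in size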
[6] = target: Rap guanine nucleotide exchange factor 4 (Homo sapiens) (UniProt Q8WZA2); assay: Confirmatory qHTS for antagonist of cAMP-regulated guanine nucleotide exchange factor 4 (EPAC2) (AID 1645885); note: nearly all actives have a fitted effect of over 25% in size
[7] = target: Rap guanine nucleotide exchange factor 3 (Homo sapiens) (UniProt O95398); assay: Counterscreen qHTS for antagonist of cAMP-regulated guanine nucleotide exchange factor 3 (EPAC1) (AID 1645888)
How it was run: (§1)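 Rap1B-BODIPY-GDP 250 nM + GDP 50 uM; cpds 7-pt, final 9.74 nM–152 uM (activator mode) or from 7.32 nM upwards (inhibitor mode); RT; FI 480/540 nm at 5 and 30 min, then ± cAMP, reread.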

[8] = target: Rap guanine nucleotide exchange factor 3 (Homo sapiens) (UniProt O95398); assay: Counterscreen qHTS for agonist of cAMP-regulated guanine nucleotide exchange factor 3 (EPAC1) (AID 1645889); note: nearly all actives have a fitted effect of over 40% in size
How it was run: as §1

[9] = target: Glutathione peroxidase 1 (Homo sapiens) (UniProt P07203); assay: Primary qHTS Assay for Inhibitors of Recombinant Selenoprotein Glutathione Peroxidase 1 (GPX1) (AID 1845191); note: nearly all actives have a fitted effect of over 65% in size
How it was run: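 NADPH consumption tracked by fluorescence at 340/450 nm between t=0 and t=15 min, room temperature. Final mix: 10 nM GPX1, 100 nM glutathione reductase, 1 mM GSH, 0.5 mM NADPH, 0.5 mM cumene hydroperoxide, 0.01% BSA; 30 min compound–enzyme preincubation.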

[10] = target: Phospholipid hydroperoxide glutathione peroxidase GPX4 (Homo sapiens) (UniProt P36969); assay: Primary qHTS Assay for Inhibitors of Recombinant Selenoprotein Glutathione Peroxidase 4 (GPX4) (AID 1845192); note: series mostly up to about 50 µM; nearly all actives have a fitted effect of over 65% in size
How it was run: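 NADPH consumption followed by fluorescence at 340/450 nm, t=0 and after 15 min at room temperature. Reaction started with cumene hydroperoxide (0.5 mM final) after 30 min compound–GPX4 preincubation; final 200 nM GPX4, 100 nM GR, 1 mM GSH, 0.5 mM NADPH.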

Sequence of Rap guanine nucleotide exchange factor 3 (Homo sapiens) (O95398 whole entry, looked up): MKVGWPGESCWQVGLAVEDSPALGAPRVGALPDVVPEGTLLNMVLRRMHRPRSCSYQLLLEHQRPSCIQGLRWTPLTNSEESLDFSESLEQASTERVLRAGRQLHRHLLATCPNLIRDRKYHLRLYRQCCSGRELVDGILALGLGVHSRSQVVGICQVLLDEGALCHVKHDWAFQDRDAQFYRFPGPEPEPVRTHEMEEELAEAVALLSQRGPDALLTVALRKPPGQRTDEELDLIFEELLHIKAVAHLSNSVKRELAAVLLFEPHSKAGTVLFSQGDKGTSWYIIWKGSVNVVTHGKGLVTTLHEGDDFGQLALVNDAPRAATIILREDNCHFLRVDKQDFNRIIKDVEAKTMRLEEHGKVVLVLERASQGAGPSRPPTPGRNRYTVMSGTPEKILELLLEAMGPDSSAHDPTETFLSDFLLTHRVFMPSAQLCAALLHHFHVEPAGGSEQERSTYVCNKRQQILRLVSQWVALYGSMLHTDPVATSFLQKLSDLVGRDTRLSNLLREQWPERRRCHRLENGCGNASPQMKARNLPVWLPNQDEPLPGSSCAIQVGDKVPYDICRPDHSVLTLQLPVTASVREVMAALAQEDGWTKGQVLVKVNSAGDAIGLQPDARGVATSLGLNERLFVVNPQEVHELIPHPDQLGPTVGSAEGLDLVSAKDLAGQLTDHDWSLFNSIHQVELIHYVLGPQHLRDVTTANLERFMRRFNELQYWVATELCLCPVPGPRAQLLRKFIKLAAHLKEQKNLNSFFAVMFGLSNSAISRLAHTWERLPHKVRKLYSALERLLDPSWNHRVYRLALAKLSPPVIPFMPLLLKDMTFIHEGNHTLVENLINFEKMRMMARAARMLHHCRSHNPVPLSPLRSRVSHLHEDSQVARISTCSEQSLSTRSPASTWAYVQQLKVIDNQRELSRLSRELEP
Sequence of N-terminal Xaa-Pro-Lys N-methyltransferase 1 (Homo sapiens) (Q9BV86 whole entry, looked up): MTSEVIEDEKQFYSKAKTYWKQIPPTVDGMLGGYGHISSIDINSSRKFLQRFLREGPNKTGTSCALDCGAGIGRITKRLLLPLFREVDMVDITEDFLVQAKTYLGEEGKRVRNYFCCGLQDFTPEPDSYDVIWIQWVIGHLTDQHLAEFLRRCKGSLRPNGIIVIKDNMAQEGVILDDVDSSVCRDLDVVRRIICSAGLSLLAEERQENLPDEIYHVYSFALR
Sequence of Rap guanine nucleotide exchange factor 4 (Homo sapiens) (Q8WZA2 whole entry, looked up): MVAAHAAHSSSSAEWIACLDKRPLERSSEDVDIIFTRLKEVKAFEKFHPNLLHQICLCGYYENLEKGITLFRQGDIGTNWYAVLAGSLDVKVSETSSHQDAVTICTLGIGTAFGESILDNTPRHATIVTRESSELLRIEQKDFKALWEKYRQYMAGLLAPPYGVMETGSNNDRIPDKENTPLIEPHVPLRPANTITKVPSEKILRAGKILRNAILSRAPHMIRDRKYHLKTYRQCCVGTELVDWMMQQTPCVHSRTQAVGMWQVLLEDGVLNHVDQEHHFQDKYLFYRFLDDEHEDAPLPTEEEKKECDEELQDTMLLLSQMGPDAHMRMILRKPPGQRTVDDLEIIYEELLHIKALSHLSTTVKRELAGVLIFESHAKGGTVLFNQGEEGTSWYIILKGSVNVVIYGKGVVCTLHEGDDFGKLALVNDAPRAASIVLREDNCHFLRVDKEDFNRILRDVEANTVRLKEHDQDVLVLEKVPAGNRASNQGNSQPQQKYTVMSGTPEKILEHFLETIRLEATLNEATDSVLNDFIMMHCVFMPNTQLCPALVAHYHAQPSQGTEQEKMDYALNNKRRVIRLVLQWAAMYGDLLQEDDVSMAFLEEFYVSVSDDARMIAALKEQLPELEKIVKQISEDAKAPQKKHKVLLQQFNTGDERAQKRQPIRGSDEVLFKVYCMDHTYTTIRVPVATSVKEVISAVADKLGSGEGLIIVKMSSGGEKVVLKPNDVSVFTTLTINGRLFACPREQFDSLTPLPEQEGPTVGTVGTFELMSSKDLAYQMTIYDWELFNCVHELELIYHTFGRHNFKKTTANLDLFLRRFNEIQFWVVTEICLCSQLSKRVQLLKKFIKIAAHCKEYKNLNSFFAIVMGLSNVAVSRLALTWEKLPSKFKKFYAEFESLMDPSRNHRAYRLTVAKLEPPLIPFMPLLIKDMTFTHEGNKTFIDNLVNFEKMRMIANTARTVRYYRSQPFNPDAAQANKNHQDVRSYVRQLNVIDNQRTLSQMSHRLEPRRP
Sequence of Cytochrome P450 2C9 (Homo sapiens) (P11712 whole entry, looked up): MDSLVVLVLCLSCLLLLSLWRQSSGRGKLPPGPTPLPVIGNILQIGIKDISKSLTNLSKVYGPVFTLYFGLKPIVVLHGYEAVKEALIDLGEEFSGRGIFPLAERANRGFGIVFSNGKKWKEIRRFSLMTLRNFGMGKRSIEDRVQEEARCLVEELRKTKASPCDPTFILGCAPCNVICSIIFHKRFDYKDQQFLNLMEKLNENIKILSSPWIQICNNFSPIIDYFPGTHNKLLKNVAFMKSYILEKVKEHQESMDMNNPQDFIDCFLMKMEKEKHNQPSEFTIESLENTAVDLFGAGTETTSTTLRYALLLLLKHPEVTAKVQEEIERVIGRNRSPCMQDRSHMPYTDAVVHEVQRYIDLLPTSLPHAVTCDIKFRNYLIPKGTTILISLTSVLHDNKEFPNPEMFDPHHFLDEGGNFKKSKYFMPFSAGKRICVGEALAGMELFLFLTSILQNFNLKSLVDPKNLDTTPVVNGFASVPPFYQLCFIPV
Sequence of Glutathione peroxidase 1 (Homo sapiens) (P07203 whole entry, looked up): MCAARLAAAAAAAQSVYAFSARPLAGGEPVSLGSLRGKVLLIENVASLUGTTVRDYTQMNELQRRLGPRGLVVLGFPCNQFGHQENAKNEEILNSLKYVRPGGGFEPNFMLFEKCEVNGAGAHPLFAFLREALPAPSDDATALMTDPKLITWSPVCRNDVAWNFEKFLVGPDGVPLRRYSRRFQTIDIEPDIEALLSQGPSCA
Sequence of Phospholipid hydroperoxide glutathione peroxidase GPX4 (Homo sapiens) (P36969 whole entry, looked up): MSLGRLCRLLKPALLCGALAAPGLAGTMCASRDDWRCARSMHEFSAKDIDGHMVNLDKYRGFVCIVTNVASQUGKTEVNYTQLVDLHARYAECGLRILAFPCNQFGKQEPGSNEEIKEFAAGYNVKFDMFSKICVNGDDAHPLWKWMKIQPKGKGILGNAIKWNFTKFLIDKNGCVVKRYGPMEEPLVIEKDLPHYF

With Cc1ccc(-n2ncc3c(NCCO)ncnc32)cc1Cl the Potency [1] was 31.6 µM (active).

In the case of CC(C)(C)c1ccc(-c2nc(SCC(=O)Nc3ccc(Cl)cc3)[nH]c(=O)c2C#N)cc1, the Potency [2] is reported as 3.01 µM (active), the Potency [3] is reported as 84.9 µM (active) and the Potency [4] is reported as “inactive”. The Potency [5] was “inactive”, the Potency [6] was “inactive” and the Potency [7] was “inactive”. The Potency [8] was “inactive”.

With COc1cc(-c2nc3ccc(Cl)cn3c2Nc2ccc3c(c2)OCO3)ccc1O the Potency [1] was 5.15 µM (active).

Cc1cccc(-n2cnc3cc(C(=O)NC4CCCC4)ccc32)c1 was tested, and the Potency [1] was 39.8 µM (active).

In the case of COc1ccc(C(=O)CSc2nc(C)cc(C)c2C(=O)Nc2ccccc2C)cc1, the Potency [1] is reported as “inactive”.

With c1csc(-c2nc3ccccn3c2Nc2ccc3c(c2)OCCO3)c1 the Potency [1] was 6.49 µM (active).

COc1cc2c(NC3CCN(C(C)C)CC3)nc(N3CCCN(c4ccccc4)CC3)nc2cc1OCCCN1CCCC1 was tested, and the Potency [1] was 55.5 µM (active).

For Cc1ccc(C)n1-c1cccc(C(=O)O)c1, the Potency [1] was 6.02 µM (active).

In the case of Cc1ccc(Nc2ncnc3c2cnn3-c2ccccc2)c(C)c1, the Potency [1] is reported as 3.98 µM (active).

With COc1cccc(-c2n[nH]c3c2C(c2cccc(O)c2)N(C)C3=O)c1 (stereo not given) the Potency [1] was 44.7 µM (active).

COc1cc(-c2nc3ccc(Cl)cn3c2Nc2ccc3c(c2)OCCO3)ccc1O was tested, and the Potency [1] was 5.15 µM (active).

In the case of CC(C)CCNc1ncnc2c1cnn2-c1cccc(Cl)c1, the Potency [1] is reported as 14.1 µM (active).

With COCCCNC(=O)CSc1c2c(nc3ccc(Cl)cc13)CCCC2 the Potency [1] was “inactive”.

For CCN(CC)C(=O)[C@]1(c2ccccc2)C[C@H]1CN, the Potency [2] was “inactive”, the Potency [9] was “inactive” and the Potency [10] was “inactive”.

COc1cc2nc(N3CCCC3)nc(NC3CC3)c2cc1OC was tested, and the Potency [1] was 38.8 µM (active).

Cc1ccc(-n2ncc3c(NCCCN(C)C)ncnc32)cc1Cl was tested, and the Potency [1] was 39.8 µM (active).

In the case of Cc1ccc(/C=C/c2nc3ccccc3[nH]2)cc1, the Potency [1] is reported as 6.49 µM (active).
